Counter-ions that a name gives are not always drawn.

This assay relates to NCI-H1688. The assay is described as follows: inhibition of cell viability relative to untreated control (fraction); higher = stronger growth inhibition, active = 0.5 or more. Conditions: 30 µM; 24 h. The method, boiled down:
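Inhibition of cell viability appears as a fraction, based on viability relative to untreated cells. The assay used NCI-H1688 small cell lung cancer cells seeded in 96-well plates at 3 × 10^3 cells/well, treated one day later with a natural compound library (TargetMol) at 30 µM for 24 h at 37°C and 5% CO2. Absorbance at 450 nm with Cell Counting Kit-8 was recorded in triplicate.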
`COc1cc(/C=C/c2ccc(O)cc2)cc(OC)c1` [Pterostilbene]: the “inhibition of cell viability” value is 0.252 (inactive).

Take `CC1=CC(=O)c2ccccc2C1=O` [Menadione]: the “inhibition of cell viability” value was 0.979 (active). In the case of `C[C@@H]1O[C@@H](OC[C@H]2O[C@@H](Oc3c(-c4ccc(OCCO)c(OCCO)c4)oc4cc(OCCO)cc(O)c4c3=O)[C@H](O)[C@@H](O)[C@@H]2O)[C@H](O)[C@H](O)[C@H]1O` [Troxerutin], the “inhibition of cell viability” value is -0.145 (inactive).

Regarding `OC[C@H]1O[C@H](OC[C@H]2O[C@H](OC[C@H]3O[C@H](O[C@]4(CO)O[C@H](CO)[C@@H](O)[C@@H]4O)[C@H](O)[C@@H](O)[C@@H]3O)[C@H](O)[C@@H](O)[C@H]2O)[C@H](O)[C@@H](O)[C@H]1O` [D-Stachyose tetrahydrate], the “inhibition of cell viability” value is -0.0317 (inactive). Regarding `CN[C@@H]1[C@H](O)[C@H](NC)[C@H]2O[C@@]3(O)C(=O)C[C@@H](C)O[C@H]3O[C@@H]2[C@H]1O` [Spectinomycin dihydrochloride], the “inhibition of cell viability” value was 0.186 (inactive). Turning to `OCc1ccc(O[C@@H]2O[C@H](CO)[C@@H](O)[C@H](O)[C@H]2O)cc1` [Gastrodin], the “inhibition of cell viability” value is -0.283 (inactive).

`CC(C)=CCOc1c2ccoc2cc2oc(=O)ccc12` [Isoimperatorin]: the “inhibition of cell viability” value is -0.0286 (inactive).

As to `C[C@]12CCC(=O)C=C1CC[C@@H]1[C@@H]2CC[C@@]2(C)[C@H]1CC[C@]2(O)C(=O)CO` [Cortodoxone], the “inhibition of cell viability” value was -0.112 (inactive).
